Measurements from PubChem BioAssay (NCI).
The panel holds about 79,000 compounds, 15% with a hit somewhere; the sample as a whole holds those more often. A number with no mark means an inactive call. Active and inactive are the calls of the source. Cut-off read from the data, not from the text of the source: active = growth inhibition above about 70%; inactive = the rest.

Tests used:
[1] = NCI Yeast Anticancer Drug Screen. Data for the rad50 strain (AID 155);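 note: 0% = growth of vehicle-only cultures of the same strain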; conditions: S. cerevisiae rad50 strain growth inhibition; at 50.0 µM; hits give high values
In short: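 Compounds were tested on a yeast strain with an engineered DNA damage repair alteration; the reported value is growth inhibition normalised to vehicle treatment.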

[2] = NCI Yeast Anticancer Drug Screen. Data for the mec2-1 strain (AID 157); conditions: S. cerevisiae mec2-1 strain, at 50.0 µM, hits give high values
In short: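 Using mec2-1 yeast: add compound, measure growth, express inhibition versus vehicle-treated cultures.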

[3] = NCI Yeast Anticancer Drug Screen. Data for the sgs1 mgt1 strain (AID 161);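 note: 0% = growth of cultures given vehicle only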; conditions: S. cerevisiae sgs1 mgt1 strain, at 50.0 µM, hits give high values
In short: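 Percent growth inhibition was derived by comparing compound-exposed mutant yeast with vehicle-exposed cultures. The strain carries alterations in DNA damage repair.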

[4] = NCI Yeast Anticancer Drug Screen. Data for the cln2 rad14 strain (AID 165);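 note: 0% = growth equal to vehicle treated cultures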; conditions: S. cerevisiae cln2 rad14 strain, at 50.0 µM, hits give high values
In short: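 Yeast strain cln2 rad14, bearing defects in cell cycle control and DNA repair, serves as the test system; values reflect growth inhibition compared with vehicle.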

[5] = NCI Yeast Anticancer Drug Screen. Data for the bub3 strain (AID 167); conditions: S. cerevisiae bub3 mutant strain, at 50.0 µM, hits give high values
In short: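 Growth of a checkpoint-deficient yeast mutant is measured after compound exposure. Values represent inhibition relative to vehicle.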

[6] = NCI Yeast Anticancer Drug Screen. Data for the mlh1 rad18 strain (AID 175); conditions: S. cerevisiae mlh1 rad18 strain growth inhibition; at 50.0 µM; hits give high values
In short: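 Steps: expose repair-defective yeast to compound; measure growth; express inhibition against vehicle-treated controls.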

With `N#C/C(=C\c1cccs1)C(=O)c1ccco1` the growth inhibition [1] was 10.2%, the growth inhibition [2] was 4.65% and the growth inhibition [3] was 24.1%. The growth inhibition [4] was 25.2%, the growth inhibition [5] was 17.2% and the growth inhibition [6] was -5.85%.
`COC(=O)C1=C(C)N(NC(=O)c2ccccc2)C(C)(O)C12CCOC2=O` (centres undefined) showed a growth inhibition [1] of 1.25%, a growth inhibition [2] of -8.35% and a growth inhibition [3] of 5.85%. For the same compound, the growth inhibition [4] was -53%, the growth inhibition [5] was -9.65% and the growth inhibition [6] was -5.15%.
Work on `COc1ccccc1-c1coc2c(ccc3oc(C(C)C)cc32)c1=O` yielded a growth inhibition [1] of -19.2%, a growth inhibition [2] of 20% and a growth inhibition [3] of 3.25%. It also gave a growth inhibition [4] of -52%, a growth inhibition [5] of -0.5% and a growth inhibition [6] of 22.6%.
In the case of `OCCOc1ccc2ccccc2c1-c1c(OCCO)ccc2ccccc12`, the growth inhibition [1] is reported as 98.5% (active), the growth inhibition [2] is reported as 95.7% (active) and the growth inhibition [3] is reported as 98.5% (active). For the same compound, the growth inhibition [4] was 97.7% (active), the growth inhibition [5] was 98.9% (active) and the growth inhibition [6] was 98.6% (active).
Compound `COC1=C(OC)C(=O)C2=C(OCO2)C1=O` has a growth inhibition [1] of -1.05%, a growth inhibition [2] of 16.2% and a growth inhibition [3] of 4.2%. The growth inhibition [4] was -1.35%, the growth inhibition [5] was 16.5% and the growth inhibition [6] was -1.1%.
With `COc1cccc2c1C(=O)C=CC2=O` the growth inhibition [1] was 76.8% (active), the growth inhibition [2] was 80.7% (active) and the growth inhibition [3] was 84.3% (active). The growth inhibition [4] was 87.2% (active), the growth inhibition [5] was 87.2% (active) and the growth inhibition [6] was 91.8% (active).
For `CCc1ccc[n+](-c2ccncc2CC)c1`, the growth inhibition [1] was -7.9%, the growth inhibition [2] was -9.55% and the growth inhibition [3] was -9.15%. For the same compound, the growth inhibition [4] was -12.9%, the growth inhibition [5] was 2.8% and the growth inhibition [6] was -9.8%.
Compound `CC1(C)OCC2OC=CC(=O)C2O1` (centres undefined) has a growth inhibition [1] of -8.65%, a growth inhibition [2] of -2.65% and a growth inhibition [3] of -0.4%. It also gave a growth inhibition [4] of 5.15%, a growth inhibition [5] of -14.1% and a growth inhibition [6] of -68.5%.
Compound `CC(C)CC(C)C` has a growth inhibition [1] of 17.9%, a growth inhibition [2] of -2.6% and a growth inhibition [3] of 20.7%. The growth inhibition [4] was 5.75%, the growth inhibition [5] was 13.4% and the growth inhibition [6] was 25.1%.
In the case of `COC1OC2COC(c3ccccc3)OC2C(OC(=O)c2ccc([N+](=O)[O-])cc2)C1OS(=O)(=O)c1ccc(C)cc1` (centres undefined), the growth inhibition [1] is reported as 39.6%, the growth inhibition [2] is reported as 17.2% and the growth inhibition [3] is reported as 21.6%. The growth inhibition [4] was 25.1%, the growth inhibition [5] was 0.7% and the growth inhibition [6] was 15.8%.
`Nc1c(-c2ncc[nH]2)ncn1CC(O)C(O)C(O)CO` (centres undefined) showed a growth inhibition [1] of 7.5%, a growth inhibition [2] of 19.6% and a growth inhibition [3] of 12.3%. It also gave a growth inhibition [4] of 22.9%, a growth inhibition [5] of 3.2% and a growth inhibition [6] of 17.9%.
Work on `N#CCCn1cnc2c(Cl)ncnc21` yielded a growth inhibition [1] of -10.2%, a growth inhibition [2] of 5.15% and a growth inhibition [3] of -18.2%. It also gave a growth inhibition [4] of -12.7%, a growth inhibition [5] of -7% and a growth inhibition [6] of -2.6%.
`CC(C)CC(=O)c1ccc2ccccc2c1O` showed a growth inhibition [1] of -0.1%, a growth inhibition [2] of -17.1% and a growth inhibition [3] of 6.7%. The growth inhibition [4] was -12.2%, the growth inhibition [5] was -14.2% and the growth inhibition [6] was 5.95%.
In the case of `O=S(=O)(O)c1cc(S(=O)(=O)O)c2c(N=Nc3cccc4ccccc34)c(O)ccc2c1`, the growth inhibition [1] is reported as 0.8%, the growth inhibition [2] is reported as -9.25% and the growth inhibition [3] is reported as -35.5%. It also gave a growth inhibition [4] of -18.1%, a growth inhibition [5] of -35.9% and a growth inhibition [6] of 1.55%.
`Cc1cc2c(c([N+](=O)[O-])c1C)C(=O)C(Br)=C(Br)C2=O` gave a growth inhibition [1] of 15.7%, a growth inhibition [2] of 10.4% and a growth inhibition [3] of 21.5%. It also gave a growth inhibition [4] of 34.7%, a growth inhibition [5] of 5.9% and a growth inhibition [6] of 36.2%.
Work on `CCN(CCO)CC(O)Cn1cnc2c(N)ncnc21` (centres undefined) (tested in a mixture with another compound) yielded a growth inhibition [1] of -10.6%, a growth inhibition [2] of 26.2% and a growth inhibition [3] of -11.8%. The growth inhibition [4] was 31.4%, the growth inhibition [5] was -1.95% and the growth inhibition [6] was 17.4%.
For `CC(C)NC(=O)c1ccc(CON)cc1`, the growth inhibition [1] was 5.15%, the growth inhibition [2] was -9.7% and the growth inhibition [3] was 2.8%. It also gave a growth inhibition [4] of 23.5%, a growth inhibition [5] of 35% and a growth inhibition [6] of 9.8%.
With `CC(C)(C)CC(C)(C)c1c(O)cc(O)cc1Cl` the growth inhibition [1] was 99% (active), the growth inhibition [2] was 99.3% (active) and the growth inhibition [3] was 94.8% (active). For the same compound, the growth inhibition [4] was 99% (active), the growth inhibition [5] was 99.2% (active) and the growth inhibition [6] was 99.2% (active).
Compound `C=C(CN(C)C)c1ccccn1` has a growth inhibition [1] of -11.9%, a growth inhibition [2] of -5.45% and a growth inhibition [3] of -2.3%. For the same compound, the growth inhibition [4] was -16.8%, the growth inhibition [5] was -13.3% and the growth inhibition [6] was -17.6%.
